Artemis inh: Artemis endonuclease inhibitors, primary screen, biochemical, fluorescence intensity, FAM/BHQ-1 hairpin substrate. Protein artemis (Homo sapiens), Q96SD1. recombinant Artemis, quenched FAM hairpin cleavage fluorescence. inhibition, % at 10 µM. 30,000 compounds, 0.78% hits;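 active = at 10 µM dose, at least 30% inhibition, measured as corrected fluorescence normalized to stimulator and neutral control wells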
Active calls of the source: *. This is one part of a sample in which hits are shown more often than they occur.

How did O=C(Cc1ccccc1)NC(Nc1ccccc1)C(Cl)(Cl)Cl (stereo unspecified) do in these assays?
Artemis inh: 31.1*

Results for CCN(CC)CCN1C(=O)C(=O)/C(=C(/O)c2ccc(OC)cc2)C1c1ccco1 (stereo unspecified) ?
Artemis inh: -1.5

What do the screens show for `O=C1CCCN1CC(CN1CCOCC1)Sc1nc2ccccc2c(=O)n1-c1ccccc1` (stereo unspecified)?
Artemis inh: 33.2*

Results for CCOC(=O)C(NC(=O)c1ccccc1OCC)(Nc1ncccn1)C(F)(F)F (stereo unspecified) ?
Artemis inh: -4.3

How did CCCCC1(Cc2cccc([N+](=O)[O-])c2)C(=O)N(c2ccccc2)N(c2ccccc2)C1=O do in these assays?
Artemis inh: 0.2

Results for Oc1ccc2ccccc2c1C=NC12CN3CCN(CN(C3)C1)C2 ?
Artemis inh: 40.9*

Results for S=C(NCc1ccco1)N1CCN(Cc2ccc(Cl)cc2Cl)CC1 ?
Artemis inh: -0.2

Results for O=C(Nc1ccccc1F)N(CCCN1CCOCC1)Cc1cc2cc3c(cc2[nH]c1=O)OCCO3 ?
Artemis inh: -6.3

What do the screens show for `COc1cc(C2C(C(C)=O)=C(O)C(=O)N2CCc2ccc(OC)c(OC)c2)ccc1O` (stereo unspecified)?
Artemis inh: 0.6

How did N#CC1=C(O)C(c2ccccc2)n2c1nc(=O)c1ccccc12 (stereo unspecified) do in these assays?
Artemis inh: -2.6

What do the screens show for `O=C(Nc1cccnc1)c1cnn2c(C(F)F)cc(C3CC3)nc12`?
Artemis inh: -4.3

What do the screens show for `O=C(COC(=O)c1cc(-c2ccco2)nc2ccccc12)NCc1ccc2c(c1)OCO2`?
Artemis inh: 22.8

Results for CC(C)C(C(=O)O)N1C(=O)/C(=C/C=C/c2ccco2)SC1=S (stereo unspecified) ?
Artemis inh: 39.0*

What do the screens show for `Cc1ccccc1OCC(=O)N/N=C/c1cccn1C`?
Artemis inh: -6.8

What do the screens show for `Cc1cccc(Nc2ncc3c(n2)CC(c2ccco2)CC3=O)c1` (stereo unspecified)?
Artemis inh: 7.0

What do the screens show for `O=C(NNC(=O)c1ccc([N+](=O)[O-])o1)c1ccccc1`?
Artemis inh: 0.2

What do the screens show for `Cc1ccccc1-c1coc2cc(O)ccc2c1=O`?
Artemis inh: 7.7

Results for CCOC(=O)CSc1cccc2cccnc12 ?
Artemis inh: -10.3

How did O=C(N/N=C\c1ccc(-c2ccccc2[N+](=O)[O-])o1)C1COc2cc3ccccc3cc2O1 (stereo unspecified) do in these assays?
Artemis inh: 35.9*

How did Cc1sc(NC(=O)C2CCCCC2C(=O)O)c(C(N)=O)c1-c1ccc(C(C)C)cc1 (stereo unspecified) do in these assays?
Artemis inh: 27.2

Results for O=C(c1ccc(O)cc1)c1ccc(Cl)cc1 ?
Artemis inh: 8.2

Results for O=C1CCC([N+](=O)[O-])C(c2ccc(Cl)cc2)N1 (stereo unspecified) ?
Artemis inh: 3.6

What do the screens show for `CC(C)Oc1cccc(C(=O)NC(=S)Nc2cccc(C(F)(F)F)c2)c1`?
Artemis inh: 0.1

What do the screens show for `CC1(C)Oc2ccc(NC(=O)c3ccco3)cc2O1`?
Artemis inh: 9.1

What do the screens show for `COc1cccc(OC)c1-c1nn2c(-c3cc(-c4ccccc4)n[nH]3)nnc2s1`?
Artemis inh: 80.2*

How did C(/C=C/c1ccco1)=N/N1CCN(c2ccccc2)CC1 do in these assays?
Artemis inh: -0.1

Results for O=c1ccc2cc3c([nH]c4ccc(Br)cc43)oc-2c1O ?
Artemis inh: 80.9*

What do the screens show for `Clc1ccc(-n2cccc2/C=N/n2cnnc2)cc1`?
Artemis inh: -1.9

Results for Cc1ccc(NC(NC(=O)c2cccs2)C(Cl)(Cl)Cl)cc1 (stereo unspecified) ?
Artemis inh: 7.3

How did O=C(c1cncc(Br)c1)N1CCc2ccccc2C1 do in these assays?
Artemis inh: -4.8

Results for c1ccc2c(c1)c1ccccc1n1c(-c3ccc4c(c3)OCO4)nnc21 ?
Artemis inh: 23.2

Results for Cc1sc2nc(CN(Cc3cccs3)C(=O)NC3CCCCC3)[nH]c(=O)c2c1C ?
Artemis inh: 24.4

Results for CCOC(=O)c1sc(C)c(C(=O)NCC(C)(C)CN(C)C)c1N ?
Artemis inh: -8.0

How did Cc1cc2oc(=O)cc(CSc3nc(N)cc(N)n3)c2cc1C do in these assays?
Artemis inh: 3.9

How did Cc1ccc2nc(N/N=C\c3ccc([N+](=O)[O-])o3)nc(-c3ccccc3)c2c1 do in these assays?
Artemis inh: 39.2*

What do the screens show for `CCn1c(SCC(=O)c2ccc(F)cc2)nnc1-c1ccoc1C`?
Artemis inh: 5.8

How did c1ccc2c(N3CCCCCC3)nc(-c3ccncc3)nc2c1 do in these assays?
Artemis inh: 2.4

What do the screens show for `COc1ccc(-n2c(SCC(=O)Nc3sc4c(c3C#N)CCCC4)nnc2-c2ccccc2OC)cc1`?
Artemis inh: 13.8

Results for CCOC(=O)c1ccc(NC(=O)CNS(=O)(=O)c2ccccc2)cc1 ?
Artemis inh: -0.4

How did CCOC(=O)/C=c1\s/c(=C(\C#N)C(=O)OCC)n(-c2ccccc2)c1=O do in these assays?
Artemis inh: 31.1*
